The list is not random: actives were taken first. Their share in the collection is about 9.3%.
Sm TGR block – qHTS Assay for the Inhibitors of Schistosoma Mansoni Peroxiredoxins | Schistosoma mansoni thioredoxin glutathione reductase (TGR), Q962Y6 | Potency, µM (series often up to 114 µM), for inactives: at the top dose activity change, negative = inhibition, usual class: inhibitors | purified TGR, DTNB reduction, TNB absorbance 405 nm | AID 485364, 2010 | actives 3% (n = 360,000); note: potency is the fitted concentration of half-maximal effect; nearly all actives have a fitted effect of over 60% in size
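First, TGR (20 nM dispensed) and NADPH were mixed with compound. Second, a 15 min room-temperature incubation followed. Third, further NADPH and then DTNB were added to start the reaction. Finally, TNB absorbance was monitored kinetically.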
FMDV antiviral – High Throughput Screening for Foot and Mouth Disease Virus Antivirals | FMDV antiviral cell-based qHTS | actives 1.2% (n = 410,000) | AID 1159524, 2015 | Potency, µM (doses to about 57.9 µM), for inactives: at the highest dose activity change, negative = inhibition, most hits filed as inhibitors; calls by dose curve; tested in HEK293T cells; note: read-out not given here; potency is the fitted concentration of half-maximal effect; nearly all actives have a fitted effect of over 45% in size
HCMV antiviral – qHTS Assay for inhibitors of the human cytomegalovirus (HCMV) | HFF cells, HCMV-luciferase reporter, 72 h; hits give low values | activity change, negative = inhibition, % at 57.5 µM | actives 4.5% (n = 410,000); in the data active = activity change below about -60%; inconclusive = no clear call, values can overlap the other calls; inactive = above about -39%
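Cell-based, HFFs, 1000 cells/well, 16 h 37C; cpds in DMSO + HCMV-luc, MOI 1 PFU/cell; 72 h 37C; OneGlo luminescence after 5 min RT; norm. to buffer vs Salinomycin 10uM.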
HCV inh – qHTS Assay for Inhibitors of Hepatitis C Virus (HCV). Huh7.5.1 HCVcc-Cre infection, luciferase reporter, 44 h. Potency, µM (doses to about 41.8 µM), without a hit: at the top dose activity change, negative = inhibition, usual class: inhibitors. actives 3.4% (n = 340,000); note: potency is the fitted concentration of half-maximal effect
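Reporter virus HCVcc-Cre (~0.5 moi) infects cells exposed to compound; seeding density 1,000 cells/well with 4 h settling beforehand. Luminescence, 15 sec read, taken 44 h post-infection following a 15 min RT substrate incubation.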
Vaccinia Venus – qHTS for Stage-Specific Inhibitors of Vaccinia Orthopoxvirus: Venus Reporter Primary qHTS; Vaccinia virus Venus reporter expression, fluorescence; Potency, µM (doses to about 36.5 µM), without a hit: top-dose activity change, negative = inhibition, hits mostly inhibitors; AID 720580, 2013; actives 0.46% (n = 330,000); calls by dose curve; tested in A549 cells; note: potency is the fitted concentration of half-maximal effect; nearly all actives have a fitted effect of over 30% in size
Vaccinia mCherry – qHTS for Stage-Specific Inhibitors of Vaccinia Orthopoxvirus: mCherry Reporter Primary qHTS; Vaccinia virus mCherry reporter infection, fluorescence; Potency, µM (titrated, usually from 36.5 µM), for inactives: top-dose activity change, negative = inhibition, usual class: inhibitors; actives 0.63% (n = 310,000); AID 720579, 2013; calls by dose curve; tested in A549 cells; note: potency is the fitted concentration of half-maximal effect; nearly all actives have a fitted effect of over 35% in size
* marks the source's active call; other numbers are inactive results; i = inactive; ? = inconclusive; · = not tested or not shown; [ ] = remark or other dose. Unless noted, calls come from the whole dose curve; as a rule, active = well fitted curve in the direction sought with a large enough effect; inconclusive = small, poorly fitted or top-dose-only effect, or another doubt; inactive = no such curve, though single readings can be large; an effect the other way counts as inactive or inconclusive. % is set by controls: 0 for no effect and ±100 for the full control effect.

SMILES	Sm TGR block	FMDV antiviral	HCMV antiviral	HCV inh	Vaccinia Venus	Vaccinia mCherry
c1ccc(CCCCNCC2COc3ccccc3O2)cc1 (configuration not stated)	?	10.4%	9.1	6.5%	·	·
CCCOC(=O)c1ccc(NC(=O)C2C3C=CC(O3)C2C(=O)O)cc1 (configuration not stated)	20µM*	43.9%	17.0	10.5%	-16.9%	·
CC(C)(C)n1ncc2c(=O)n(Cc3cccc(Cn4cnc5c(cnn5C(C)(C)C)c4=O)c3F)cnc21	·	11.2µM*	-87.7*	·	·	·
COc1cc(-c2nc(S(=O)(=O)c3ccc(C)cc3)c(N3CCOCC3)o2)cc(OC)c1OC	?	9.9%	116.1	-14.0%	-12.8%	-17.3%
COc1ccc(OC)c2[nH]c(C(=O)N3CCC(C(=O)O)CC3)cc12	-14.3%	-10.5%	19.8	-1.9%	·	·
COc1cc(CCC(=O)Nc2cccc(C(F)(F)F)c2)cc(OC)c1OC	-11.8%	0.0%	-27.9	?	-11.2%	-19.1%
COc1ccccc1C(=O)NCCC(=O)NCC(c1ccco1)N1CCCC1 (configuration not stated)	-15.5%	-19.0%	-30.2	5.8%	-8.6%	-12.8%
Cc1ccc(CNC(=O)C2CCCN2S(=O)(=O)c2ccc(F)cc2)cc1 (configuration not stated)	-3.8%	-21.6%	99.0	-10.6%	-3.8%	-19.3%
CCc1ccc(NC(=O)CSc2nc3n[nH]c(C)c3c(=N)n2-c2ccc(C)cc2)cc1	13.5%	-5.8%	-90.6*	·	?	?
O=C(CNCCN1CCOCC1)Nc1ccccc1Sc1ccccc1	-2.1%	-8.1%	-30.4	19.2%	-15.5%	i
C=COC(=O)NC1CCc2cc(OC)c(OC)c(OC)c2-c2ccc(SC)c(=O)cc21 (configuration not stated)	·	-5.2%	?	10.8%	?	-1.1%
CCCC[C@H]1COCCS(=O)(=O)N1Cc1ccccc1F	-1.1%	-8.6%	-99.1*	5.8%	-14.0%	i
CCOC(=O)C1=C(COC(=O)Cc2ccc(Cl)cc2)NC(=O)NC1C (configuration not stated)	-7.4%	-19.6%	-73.1*	8.2%	·	·
C=C(C)COc1ccc(-c2[nH]ncc2-c2ccc(OC)c(OC)c2)c(O)c1	3.7%	?	?	2µM*	10µM*	·
Cc1nn(-c2ccccc2)c(N)c1Sc1cccc([N+](=O)[O-])c1	-3.7%	?	-76.4*	?	·	·
COc1ccc(S(=O)(=O)N2CCN(C(=O)c3cc(C4CC4)nn3-c3ccccc3)CC2)cc1OC	·	?	-34.7	?	-10.4%	-12.5%
Cc1nn(-c2cccc([N+](=O)[O-])c2)c(N)c1-c1ccccc1	-1.4%	19.7%	-61.3*	-12.5%	1.9%	i
COc1cc(OC)c(NC(=O)c2ccccc2F)cc1Cl	10.1%	36.0%	-2.5	1.1%	·	·
O=C(COc1ccccc1Cc1ccccc1)Nc1cccc(S(=O)(=O)N2CCOCC2)c1	0.7%	2.7%	-28.7	?	-24.3%	-8.0%
CCSc1nc2ccccc2n1C(=O)/C=C\c1ccc(OC)c(OC)c1	-11.7%	12.6µM*	-97.9*	14.1µM*	?	12.6µM*
Clc1nc(CN2CCCCC2)nc2sc3c(c12)CCC3	22.4µM*	-15.2%	9.4	?	-7.7%	-0.7%
Cc1ccccc1-n1c(SCC(=O)c2cc(C)n(C)c2C)nnc1-c1ccncc1	-23.8%	35.5µM*	-12.3	?	·	·
